Experimental data as given in PubChem BioAssay (EPA / NIEHS).
Calls of active or inactive are those of the source. How the source made its calls: active means hit-call score of the fitted dose curve at least 0.9, where 1 is the maximum; inactive means score below 0.9.

Assays:
[1] = Tanguay_ZF_120hpf_ANY: Oregon State University Tanguay Lab 120 Hour Post-fertilization zebrafish Assay for Any Mortality and Malformation (AID 2284404)
How it was run: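 Dechorionated Tropical 5D wild-type embryos, one per well from 6 hpf, static exposure in sealed, dark plates at 28C until 120 hpf, 0.64% DMSO final. Brightfield scoring of mortality and malformations as binary presence/absence, pooling 13 morphology endpoints.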

[2] = CCTE_Padilla_ZF_Score.Craniofacial: CCTE's 144 Hour Post-fertilization zebrafish Assay Score for Craniofacial Malformation, Padilla Lab (AID 2284405)
How it was run: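 Craniofacial defects were scored at 6 dpf by two blinded observers using stereomicroscopy. Exposure of wild-type embryos began at 6–8 hpf in sealed wells of 10% Hanks' solution at 26C, with chemical removed by rinsing at 5 dpf.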

[3] = CCTE_Padilla_ZF_Score.Edema: CCTE's 144 Hour Post-fertilization zebrafish Assay Score for Edema Malformation, Padilla Lab (AID 2284406)
How it was run: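 Edema scored at 6 dpf by two blinded observers under a stereo microscope, in single outbred wild-type larvae exposed from 6-8 hpf in sealed wells (Hanks', 26C, 14:10 h light) and chemical-free after a 5 dpf rinse.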

[4] = CCTE_Padilla_ZF_Score.Spine: CCTE's 144 Hour Post-fertilization zebrafish Assay Score for Spine Malformation, Padilla Lab (AID 2284407)
How it was run: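 Spine malformation scored at 6 dpf by two independent blinded observers under stereomicroscope, after static sealed exposure from 6–8 hpf at 26C in Hanks' solution with rinse on 5 dpf. Positive-direction fit against DMSO control.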

[5] = CCTE_Padilla_ZF_Score.Swim_bladder: CCTE's 144 Hour Post-fertilization zebrafish Assay Score for Swim Bladder Malformation, Padilla Lab (AID 2284408)
How it was run: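 Swim bladder inflation scored at 6 dpf by two blinded observers under a stereo microscope. Exposure ran from 6–8 hpf in sealed wells of 10% Hanks' at 26C, with rinsing at 5 dpf; DMSO served as baseline.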

[6] = CCTE_Padilla_ZF_Score.Position: CCTE's 144 Hour Post-fertilization zebrafish Assay Score for Position, Padilla Lab (AID 2284409)
How it was run: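 Wild-type zebrafish embryos (with chorions) exposed singly from 6–8 hpf in sealed wells of Hanks' solution at 26C, rinsed at 5 dpf. At 6 dpf, blinded assessors scored abnormal water-column position by brightfield stereomicroscopy, relative to DMSO.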

[7] = CCTE_Padilla_ZF_Score.Living: CCTE's 144 Hour Post-fertilization zebrafish Assay Score for Viability, Padilla Lab (AID 2284410);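 further: larval death at 6 dpf judged by absent heartbeat or coagulation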
How it was run: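 Mortality at 6 dpf, judged as absent heartbeat or coagulation by two blinded observers, after sealed static exposure beginning at 6–8 hpf at 26C. Larvae were rinsed free of chemical at 5 dpf, and activity was fitted relative to DMSO.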

[8] = CCTE_Padilla_ZF_Score.General: CCTE's 144 Hour Post-fertilization zebrafish Assay Score for General Malformation, Padilla Lab (AID 2284411)
How it was run: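 Malformation, death and hatching were scored at 6 dpf by two blinded observers under a stereo microscope. Embryos were dosed singly from 6-8 hpf in sealed plates of 10% Hanks' at 26C and rinsed on 5 dpf; DMSO baseline.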

[9] = CCTE_Padilla_ZF_Score.Tail: CCTE's 144 Hour Post-fertilization zebrafish Assay Score for Tail Malformation, Padilla Lab (AID 2284414)
How it was run: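 Tail malformations were scored at 6 dpf by two blinded assessors under a stereo microscope. Chorionated embryos had been exposed from 6-8 hpf in sealed wells of 10% Hanks' at 26 C, then rinsed free of chemical at 5 dpf.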

[10] = CCTE_Padilla_ZF_Score.Blood_pooling: CCTE's 144 Hour Post-fertilization zebrafish Assay Score for Blood Pooling, Padilla Lab (AID 2284415)
How it was run: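 Blood pooling was scored at 6 dpf under a stereo microscope by two blinded assessors, fitted upward against DMSO. Single embryos were dosed at 6–8 hpf in 10% Hanks', kept sealed at 26C (14:10 h cycle) and rinsed at 5 dpf.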

[11] = CCTE_Padilla_ZF_Score.Any: CCTE's 144 Hour Post-fertilization zebrafish Assay Score for Any Mortality or Malformation, Padilla Lab (AID 2284416)
How it was run: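 Wild-type zebrafish embryos with chorions, one per well in 10% Hanks' from 6–8 hpf, dosed in sealed plates at 26 C, 14:10 h light:dark; rinsed at 5 dpf; blinded scoring at 6 dpf for death or malformation, versus DMSO.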

Row | SMILES | outcome [1] | AC50 [2] | AC50 [3] | outcome [4] | AC50 [5] | AC50 [6] | AC50 [7] | AC50 [8] | outcome [9] | outcome [10] | AC50 [11] | outcome [2] | outcome [3] | outcome [5] | outcome [6] | outcome [7] | outcome [11] | outcome [8] | AC50 [10] | AC50 [1]
1 | OCCCCC(F)(F)C(F)(F)C(F)(F)C(F)(F)F | inactive | 39.4 µM (active) | 29.2 µM (active) | inactive | 30.6 µM (active) | 34.1 µM (active) | 88.8 µM (active) | 21 µM (active) | inactive | inactive | 29 µM (active) | – | – | – | – | – | – | – | – | –
2 | NC(O)(C(F)(F)F)C(F)(F)F | inactive | – | – | inactive | – | – | – | 85 µM (active) | inactive | inactive | – | inactive | inactive | inactive | inactive | inactive | inactive | – | – | –
3 | O=S(=O)(OCC(F)(F)F)C(F)(F)C(F)(F)C(F)(F)C(F)(F)F | inactive | – | 34.1 µM (active) | inactive | 88.8 µM (active) | – | – | – | inactive | – | 33.3 µM (active) | inactive | – | – | inactive | inactive | – | inactive | 33.3 µM (active) | –
4 | FC(F)(F)C(F)(F)C(F)(F)C(F)(F)C(F)(F)C(F)(F)CC[Si](Cl)(Cl)Cl | inactive | – | – | – | – | – | – | – | – | – | – | – | – | – | – | – | – | – | – | –
5 | OCC(O)CC(F)(F)C(F)(F)C(F)(F)C(F)(F)F (stereo not drawn) | inactive | – | – | inactive | – | – | – | – | inactive | inactive | – | inactive | inactive | inactive | inactive | inactive | inactive | inactive | – | –
6 | CCOC(=O)CC(=O)C(F)(F)C(F)(F)F | inactive | – | – | inactive | – | – | – | – | inactive | inactive | – | inactive | inactive | inactive | inactive | inactive | inactive | inactive | – | –
7 | NC(=O)C(F)(F)C(F)(F)C(F)(F)C(F)(F)C(F)(F)C(F)(F)C(F)(F)F | – | – | – | inactive | – | – | – | – | inactive | inactive | – | inactive | inactive | inactive | inactive | inactive | inactive | inactive | – | 43.4 µM (active)
8 | OCC(O)CC(F)(F)C(F)(F)C(F)(F)C(F)(F)C(F)(F)C(F)(F)C(F)(F)C(F)(F)F (stereo not drawn) | – | 15.7 µM (active) | 9.75 µM (active) | inactive | 6.73 µM (active) | 17.6 µM (active) | 17.7 µM (active) | 11.8 µM (active) | inactive | inactive | 9.82 µM (active) | – | – | – | – | – | – | – | – | 5.14 µM (active)
9 | OC(O)C(F)(F)C(F)(F)F | inactive | – | – | inactive | – | – | – | – | inactive | inactive | – | inactive | inactive | inactive | inactive | inactive | inactive | inactive | – | –
10 | C=CC(=O)OCCC(F)(F)C(F)(F)C(F)(F)C(F)(F)F | inactive | – | – | inactive | 88.3 µM (active) | – | 20.9 µM (active) | 76.7 µM (active) | inactive | inactive | 30 µM (active) | inactive | inactive | – | inactive | – | – | – | – | –
11 | CCN(CCO)S(=O)(=O)C(F)(F)C(F)(F)C(F)(F)C(F)(F)C(F)(F)C(F)(F)C(F)(F)C(F)(F)F | inactive | – | – | inactive | – | – | – | – | inactive | inactive | – | inactive | inactive | inactive | inactive | inactive | inactive | inactive | – | –
12 | O=S(=O)(O)CCC(F)(F)C(F)(F)C(F)(F)C(F)(F)C(F)(F)C(F)(F)C(F)(F)C(F)(F)F | – | – | – | inactive | – | – | – | – | inactive | inactive | – | inactive | inactive | inactive | inactive | inactive | inactive | inactive | – | 74.4 µM (active)
13 | FC(F)(F)C(F)(F)C(F)(F)C(F)(F)C(F)(F)C(F)(F)C(F)(F)CCI | inactive | – | – | inactive | – | – | – | – | inactive | inactive | – | inactive | inactive | inactive | inactive | inactive | inactive | inactive | – | –
14 | O=C(O)C(F)(F)C(F)(F)C(F)(F)C(=O)O | inactive | – | – | inactive | – | – | – | – | inactive | inactive | – | inactive | inactive | inactive | inactive | inactive | inactive | inactive | – | –
15 | CNS(=O)(=O)C(F)(F)C(F)(F)C(F)(F)C(F)(F)C(F)(F)C(F)(F)C(F)(F)C(F)(F)F | – | 85.1 µM (active) | 20.7 µM (active) | inactive | 0.606 µM (active) | – | – | 0.737 µM (active) | inactive | inactive | 0.778 µM (active) | – | – | – | inactive | inactive | – | – | – | 55.5 µM (active)
16 | O=C(F)C1(F)C(F)(F)C(F)(F)C(F)(F)C(F)(F)C1(F)F | inactive | – | – | inactive | – | – | – | – | inactive | inactive | – | inactive | inactive | inactive | inactive | inactive | inactive | inactive | – | –
17 | O=S(=O)(O)CCC(F)(F)C(F)(F)C(F)(F)C(F)(F)F | inactive | – | – | inactive | – | – | – | – | inactive | inactive | – | inactive | inactive | inactive | inactive | inactive | inactive | inactive | – | –
18 | NS(=O)(=O)C(F)(F)C(F)(F)C(F)(F)C(F)(F)C(F)(F)C(F)(F)F | – | 2.66 µM (active) | 2.27 µM (active) | inactive | 2.66 µM (active) | 2.51 µM (active) | 4.62 µM (active) | 2.27 µM (active) | inactive | inactive | 1.81 µM (active) | – | – | – | – | – | – | – | – | 10.6 µM (active)
19 | OCC(F)(F)C(F)(F)C(F)(F)C(F)(F)C(F)(F)C(F)(F)CO | inactive | 80.4 µM (active) | 62.9 µM (active) | inactive | 11.6 µM (active) | – | – | 47.7 µM (active) | inactive | inactive | 62.4 µM (active) | – | – | – | inactive | inactive | – | – | – | –
20 | C=CC(=O)OCC(F)(F)C(F)(F)C(F)(F)C(F)(F)C(F)(F)C(F)(F)C(F)(F)C(F)F | inactive | – | – | inactive | 102 µM (active) | – | – | – | inactive | inactive | – | inactive | inactive | – | inactive | inactive | inactive | inactive | – | –
21 | COC(F)(C(F)F)C(F)(F)F (stereo not drawn) | inactive | – | – | inactive | – | – | – | – | inactive | inactive | – | inactive | inactive | inactive | inactive | inactive | inactive | inactive | – | –
22 | OCCCC(F)(F)C(F)(F)C(F)(F)C(F)(F)C(F)(F)C(F)(F)C(F)(F)C(F)(F)F | inactive | – | – | inactive | – | – | – | – | inactive | inactive | – | inactive | inactive | inactive | inactive | inactive | inactive | inactive | – | –
23 | OCC(F)(F)C(F)(F)C(F)(F)C(F)(F)C(F)(F)C(F)(F)C(F)(F)C(F)(F)CO | – | – | – | inactive | 3.96 µM (active) | – | 22.2 µM (active) | 4.17 µM (active) | inactive | inactive | 5.84 µM (active) | inactive | inactive | – | inactive | – | – | – | – | 16.7 µM (active)
